In PubChem BioAssay (NCATS):
Several values for one entry are separate records, joined by “and”; a condition that tells them apart may be missing. Identical values can stand only once. Results filed as inconclusive are left out. Activity calls are given as the source filed them. Unless noted, calls come from the whole dose curve; as a rule, active = well fitted curve in the direction sought with a large enough effect; inconclusive = small, poorly fitted or top-dose-only effect, or another doubt; inactive = no such curve, though single readings can be large; an effect the other way counts as inactive or inconclusive. Where a SMILES comes first, the peptide text is derived from it.

How the values were obtained:
[1] = system: Zika virus NS2B-NS3 protease; assay: Primary screen GU AMC qHTS for Zika virus inhibitors (AID 1347154);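 note: 0% = no-inhibitor control and -100% = no-enzyme control; nearly all actives have a fitted effect of over 70% in size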
Outline: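 Unlinked Zika NS2B hydrophilic domain/NS3 protease domain noncovalent complex (25 nM final) in 10 mM Tris-HCl pH 8.0, 0.01% Tween 20, with AMC peptide substrate. Fluorescence (ex 340, em 450 nm) change over 15 min, room temperature; percent inhibition fitted to 4-parameter Hill equation.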

[2] = Primary qHTS for small molecule stabilizers of the endoplasmic reticulum resident proteome: Secreted ER Calcium Modulated Protein (SERCaMP) assay (AID 1508630); note: % is set by controls: 0 for no effect and ±100 for the full control effect
Outline: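 The SH-SY5Y reporter protocol was run at 3 concentrations up to 38.3 uM (primary) or 11 concentrations (follow-up): 16 h compound, 100 nM thapsigargin for 4 h, then extracellular luciferase luminescence.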

[3] = AP1 Signaling Pathway (AID 357; active = well fitted curve in either direction with a large enough effect, not every such curve was filed as active;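 note: ME-180 reporter cells stimulated with EGF at its EC50 level; % is set by controls: 0 for no effect and ±100 for the full control effect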)
Outline: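 A ratiometric CCF4 readout (405 nm excitation; 460 and 530 nm emission) quantified AP-1-driven beta-lactamase in ME-180 cells after 5 h with compound and EC50 EGF; AC50 values were derived for activators and inhibitors.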

[4] = biological target: Cytochrome P450 1A2 (Homo sapiens) (UniProt P05177); assay: p450-cyp1a2 (AID 410; calls by dose curve;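 note: -100% = full effect of reference inhibitor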)
Chain of Cytochrome P450 1A2 (Homo sapiens) (P05177 whole entry, looked up): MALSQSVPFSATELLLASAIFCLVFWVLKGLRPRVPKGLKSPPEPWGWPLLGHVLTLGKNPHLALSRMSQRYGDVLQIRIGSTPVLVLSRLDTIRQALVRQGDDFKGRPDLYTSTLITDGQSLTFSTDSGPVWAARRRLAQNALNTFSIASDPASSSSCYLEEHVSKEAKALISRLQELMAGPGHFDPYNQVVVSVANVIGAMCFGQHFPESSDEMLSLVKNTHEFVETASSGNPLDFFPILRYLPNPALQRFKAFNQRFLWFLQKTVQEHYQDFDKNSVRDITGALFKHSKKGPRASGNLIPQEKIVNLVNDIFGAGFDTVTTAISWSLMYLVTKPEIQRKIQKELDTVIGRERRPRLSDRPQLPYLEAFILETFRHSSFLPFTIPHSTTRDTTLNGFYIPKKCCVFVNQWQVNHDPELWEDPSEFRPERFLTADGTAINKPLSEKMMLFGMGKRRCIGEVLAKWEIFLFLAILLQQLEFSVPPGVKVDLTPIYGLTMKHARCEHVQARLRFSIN
Outline: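 O-Demethylation of luciferin 6' methyl ether by human CYP1A2 is monitored as luciferase luminescence. Substrate sits at Km (100uM); enzyme is 20nM. Values are scaled to 57 uM furafylline as maximal inhibition.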

[5] = NFAT Signaling Pathway (AID 444; active = well fitted curve in either direction with a large enough effect, not every such curve was filed as active;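 note: carbachol stimulus at about its EC50 of 1 µM final; % is set by controls: 0 for no effect and ±100 for the full control effect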); conditions: Jurkat NFAT-bla M1, carbachol, beta-lactamase ratio, 5 h; at 17.2 µM (top of the series)
Outline: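 Jurkat cells carrying an NFAT-driven β-lactamase reporter and co-transfected muscarinic M1 receptor were treated with compound plus carbachol (1 uM final, an EC50 level) for 5 h at 37 °C. CCF4 loading followed for 1 h at RT; 460/530 nm ratio gave %activity.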

[6] = Stat Signaling Pathway (AID 446; active = well fitted curve in either direction with a large enough effect, not every such curve was filed as active;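 note: ME-180 cervical cancer cells given 40 pM IL-6 alongside compound; SIE-controlled beta-lactamase reporter measured as 460/530 nm FRET emission ratio; % is set by controls: 0 for no effect and ±100 for the full control effect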)
Outline: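 Compound effects on IL-6-induced STAT reporter activity were measured in ME-180 cells. After overnight culture, cells were co-treated with 40 pM IL-6 for 5 hrs before beta-lactamase substrate loading at room temperature.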

[7] = biological target: Mitogen-activated protein kinase 10 (Mus musculus) (UniProt Q61831); assay: JNK3 AlphaScreen Assay (AID 530; active = well fitted curve in either direction with a large enough effect, not every such curve was filed as active)
Outline: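 Phosphorylation of biotinylated GST-cJun(1-79) at Ser73 is measured by AlphaScreen proximity luminescence. Enzyme is JNK3 in HepG2 lysates activated with interleukin-1beta and tumor necrosis factor alpha; ATP is 10 uM final.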

[8] = biological target: 3',5'-cyclic-AMP phosphodiesterase 4B (Homo sapiens) (UniProt Q07343); assay: qHTS Assay for Inhibitors of PDE-IV (AID 607; active = well fitted activation curve with a large enough effect in the main read-out, with a control signal flat, not every such curve was filed as active; note: % of control where 0% means no effect)
Chain of 3',5'-cyclic-AMP phosphodiesterase 4B (Homo sapiens) (Q07343 whole entry, looked up): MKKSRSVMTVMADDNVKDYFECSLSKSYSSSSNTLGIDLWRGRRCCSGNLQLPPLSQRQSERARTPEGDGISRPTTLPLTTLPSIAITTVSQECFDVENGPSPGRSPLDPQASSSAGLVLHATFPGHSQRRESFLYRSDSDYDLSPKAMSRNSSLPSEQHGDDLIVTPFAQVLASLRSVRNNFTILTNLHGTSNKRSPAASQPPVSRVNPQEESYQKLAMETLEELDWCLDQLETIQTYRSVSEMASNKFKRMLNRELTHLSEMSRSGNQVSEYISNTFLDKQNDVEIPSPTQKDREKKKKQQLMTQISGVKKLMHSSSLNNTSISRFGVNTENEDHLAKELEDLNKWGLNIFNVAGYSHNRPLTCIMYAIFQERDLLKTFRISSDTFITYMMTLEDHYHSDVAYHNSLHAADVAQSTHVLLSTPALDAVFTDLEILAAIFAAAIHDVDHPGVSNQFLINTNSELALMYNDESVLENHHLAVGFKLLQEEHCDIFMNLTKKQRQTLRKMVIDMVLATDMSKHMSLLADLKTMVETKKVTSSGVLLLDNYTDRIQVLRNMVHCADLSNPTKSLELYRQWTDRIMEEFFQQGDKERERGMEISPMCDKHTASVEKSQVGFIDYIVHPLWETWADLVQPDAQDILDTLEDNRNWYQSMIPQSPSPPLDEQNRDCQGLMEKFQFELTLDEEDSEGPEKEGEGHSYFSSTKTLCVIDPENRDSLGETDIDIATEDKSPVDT
Outline: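 ACTOne HEK293 cells carry a modified cAMP-gated CNG channel and express endogenous PDE4; plated 1000 cells/well, compounds up to 22.9 uM final. Membrane-potential dye fluorescence (ex 535/em 590) was read; parental cells received 10 uM forskolin + 100 uM RO 20-1724.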

[9] = biological target: Cytochrome P450 3A4 (Homo sapiens) (UniProt P08684); assay: qHTS Assay for Activators of Cytochrome P450 3A4 (AID 885); note: nearly all actives have a fitted effect of over 65% in size
Chain of Cytochrome P450 3A4 (Homo sapiens) (P08684 whole entry, looked up): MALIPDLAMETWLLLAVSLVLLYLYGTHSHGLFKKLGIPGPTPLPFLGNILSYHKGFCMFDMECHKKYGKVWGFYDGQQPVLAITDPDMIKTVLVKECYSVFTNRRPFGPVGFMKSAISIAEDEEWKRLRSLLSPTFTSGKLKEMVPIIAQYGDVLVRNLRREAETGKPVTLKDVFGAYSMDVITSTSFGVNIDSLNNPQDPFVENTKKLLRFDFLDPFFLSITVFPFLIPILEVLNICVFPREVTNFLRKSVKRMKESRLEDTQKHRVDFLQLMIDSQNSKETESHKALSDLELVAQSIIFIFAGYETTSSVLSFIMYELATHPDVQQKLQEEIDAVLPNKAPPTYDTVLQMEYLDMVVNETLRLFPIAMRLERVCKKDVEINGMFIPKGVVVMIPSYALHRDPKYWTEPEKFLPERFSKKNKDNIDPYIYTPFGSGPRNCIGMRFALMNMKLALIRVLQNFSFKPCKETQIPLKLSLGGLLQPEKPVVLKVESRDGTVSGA
Outline: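 CYP3A4 activity: Luciferin-PPXE O-dealkylation, 25uM substrate, 200mM KPO4, RT throughout. Read-out is luciferase luminescence; higher values reflect activation.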

[10] = biological target: Cytochrome P450 2D6 (Homo sapiens) (UniProt P10635); assay: qHTS Assay for Inhibitors and Substrates of Cytochrome P450 2D6 (AID 891); note: potency is the fitted concentration of half-maximal effect; nearly all actives have a fitted effect of over 60% in size
Chain of Cytochrome P450 2D6 (Homo sapiens) (P10635 whole entry, looked up): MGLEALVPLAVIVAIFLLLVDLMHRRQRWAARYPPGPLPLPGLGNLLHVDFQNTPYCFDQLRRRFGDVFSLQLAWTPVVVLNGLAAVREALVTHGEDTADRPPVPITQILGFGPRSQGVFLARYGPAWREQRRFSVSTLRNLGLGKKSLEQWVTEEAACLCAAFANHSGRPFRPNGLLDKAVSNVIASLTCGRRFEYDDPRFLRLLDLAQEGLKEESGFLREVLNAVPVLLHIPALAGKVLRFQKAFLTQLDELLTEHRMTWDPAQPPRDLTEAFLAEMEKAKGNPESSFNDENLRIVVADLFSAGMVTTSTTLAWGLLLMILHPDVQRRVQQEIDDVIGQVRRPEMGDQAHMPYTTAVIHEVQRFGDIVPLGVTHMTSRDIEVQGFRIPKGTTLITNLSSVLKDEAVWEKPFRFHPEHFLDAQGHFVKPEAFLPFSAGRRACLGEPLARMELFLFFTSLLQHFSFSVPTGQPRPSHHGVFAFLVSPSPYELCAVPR
Outline: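 Luminescent read-out of luciferin formed by 5 nM human CYP2D6 demethylating 30 uM Luciferin-ME EGE (Km level) over 60 min at room temperature after NADPH regeneration addition. Data normalized to full inhibition by 1.43 uM quinidine.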

[11] = qHTS Assay for Lipid Storage Modulators (AID 1519; calls by dose curve); conditions: Drosophila S3 cells, BODIPY lipid droplet/cell ratio, laser cytometry, cells loaded with oleic acid
Outline: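 Cells seeded at 5,000 per well were treated with compounds over a concentration series and loaded with oleic acid (400 uM, as added). Lipid droplet fluorescence (488 nm excitation, 500-530 nm channel) was read by laser-scanning cytometry and normalized to 20 uM Triacsin C.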

[12] = biological target: Ubiquitin carboxyl-terminal hydrolase 1 (Homo sapiens) (UniProt O94782); assay: Inhibitors of USP1/UAF1: Pilot qHTS (AID 504865);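 note: rhodamine fluorescence freed from ubiquitin-rhodamine substrate followed over time; top concentration of the series differs between compounds; % is set by controls: 0 for no effect and ±100 for the full control effect; nearly all actives have a fitted effect of over 35% in size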
Chain of Ubiquitin carboxyl-terminal hydrolase 1 (Homo sapiens) (O94782 whole entry, looked up): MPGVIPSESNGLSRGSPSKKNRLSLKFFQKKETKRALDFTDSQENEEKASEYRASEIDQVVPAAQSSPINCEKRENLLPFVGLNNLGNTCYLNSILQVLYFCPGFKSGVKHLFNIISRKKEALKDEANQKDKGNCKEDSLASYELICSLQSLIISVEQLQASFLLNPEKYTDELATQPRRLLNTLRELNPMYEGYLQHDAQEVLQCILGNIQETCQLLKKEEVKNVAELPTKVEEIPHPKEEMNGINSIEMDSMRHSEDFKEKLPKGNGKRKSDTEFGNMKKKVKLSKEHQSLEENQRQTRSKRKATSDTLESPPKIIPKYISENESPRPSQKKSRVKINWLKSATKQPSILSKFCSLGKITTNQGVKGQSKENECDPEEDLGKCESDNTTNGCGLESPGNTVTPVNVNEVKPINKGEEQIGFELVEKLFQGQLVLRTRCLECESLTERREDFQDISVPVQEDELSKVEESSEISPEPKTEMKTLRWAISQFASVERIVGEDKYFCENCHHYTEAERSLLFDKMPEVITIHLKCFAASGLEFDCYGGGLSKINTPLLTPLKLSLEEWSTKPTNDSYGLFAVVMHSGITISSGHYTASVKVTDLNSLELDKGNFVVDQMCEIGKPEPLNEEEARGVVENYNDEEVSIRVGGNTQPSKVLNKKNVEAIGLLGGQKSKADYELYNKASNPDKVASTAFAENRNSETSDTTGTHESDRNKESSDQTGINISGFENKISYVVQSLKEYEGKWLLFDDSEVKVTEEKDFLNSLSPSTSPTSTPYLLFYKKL
Outline: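 USP1/UAF1 complex at 1 nM preincubated 15 min at room temperature with compound, then Ub-Rho substrate added at 150 nM final. Fluorescence (480/540 nm) read kinetically in 50 mM HEPES pH 7.8, 0.5 mM EDTA, 1 mM TCEP, 0.1 mg/ml BSA, 0.01% Tween-20.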

[13] = biological target: DNA dC->dU-editing enzyme APOBEC-3G (Homo sapiens) (UniProt Q9HC16); assay: qHTS for inhibitors of Vif-A3G interactions: Validation (AID 588379); note: 0% is about no effect
Chain of DNA dC->dU-editing enzyme APOBEC-3G (Homo sapiens) (Q9HC16 whole entry, looked up): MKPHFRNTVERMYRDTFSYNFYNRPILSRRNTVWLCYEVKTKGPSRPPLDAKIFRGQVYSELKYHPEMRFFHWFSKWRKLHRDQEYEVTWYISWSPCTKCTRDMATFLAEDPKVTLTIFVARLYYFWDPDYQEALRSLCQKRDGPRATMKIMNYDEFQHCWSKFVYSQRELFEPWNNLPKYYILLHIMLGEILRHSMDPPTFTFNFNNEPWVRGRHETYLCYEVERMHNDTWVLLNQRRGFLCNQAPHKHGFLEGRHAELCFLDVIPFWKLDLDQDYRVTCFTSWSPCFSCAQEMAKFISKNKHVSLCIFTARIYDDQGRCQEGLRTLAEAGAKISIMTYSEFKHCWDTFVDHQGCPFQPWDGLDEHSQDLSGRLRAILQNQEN
Outline: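 Yellow fluorescence (Ex 488, Em 500-530) of Vif-coexpressing HeLa A3G-eYFP cells, scanned by Acumen cytometer, reports blocked A3G degradation. Cells plated at 700/well overnight at 37 deg C before compound addition, then a further overnight compound incubation at 37 deg C.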

C[C@H](N)C(=O)N[C@@H](C)C(=O)N[C@@H](Cc1ccccc1)C(=O)CCl (HELM PEPTIDE1{A.A.F.[ClC[*:1]]}$$$$V2.0)
inactive: Potency [1] | Potency [2]

CC1CC2CCC(O2)C(C)C(=O)OC(C)CC2CCC(O2)C(C)C(=O)OC(C)CC2CCC(O2)C(C)C(=O)OC(C)CC2CCC(O2)C(C)C(=O)O1 (configuration not stated)
inactive: Potency [1] | Potency [2]

NCCCC[C@H](NC(=O)[C@H](Cc1ccccc1)NC(=O)[C@H](CCCN=C(N)N)NC(=O)[C@@H](N)Cc1ccc(O)cc1)C(N)=O
inactive: activity change, negative = inhibition [1] 9.11% [at 6.83 µM] | activity change, negative = inhibition [2] -26.5% [at 3.88 µM]

C[C@]12N[C@@H](Cc3ccccc31)c1ccccc12
11.5% [middle of 4 runs]: max response ([11]; measured here: cell count channel max response)
active: Potency [10] 79.4 nM and 5.01 µM
12.1% [middle of 4 runs]: max response ([11]; measured here: lipid channel max response)
inactive: outcome [3] | Potency [4] | activity change, negative = inhibition [5] -0.0371% and -7.29% | outcome [6] | outcome [7] | Potency [8] | Potency [9] | activity change, negative = inhibition ([11]; at 25.7 µM (top of the series)) 1.12% and -0.257% | activity change, negative = inhibition ([11]; at 57.5 µM (top of the series)) 2.32% and -0.0802% | Potency [12] | Potency [13] | Potency [1] | Potency [2]
